Assay outcomes from PubChem.
CYP2C9 act = increases human cytochrome P450 2C9 activity; P11712; recombinant CYP2C9, luciferin-H conversion, luminescence; hits give high values; factor 1 = untreated enzyme, 0 = blocked; activation factor at 5 µM; actives 1.4% (n = 96,000);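 active means activation factor of 2 or more for CYP2C9 at a 5 µM dose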
MRP reversal = MRP-mediated drug resistance reversal | differential viability (reversal), % at 10 µM | H69AR cells + 2 uM doxorubicin, CellTiter-Glo, 72 h | AID 602 | actives 0.04% (n = 85,000);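 active means viability drop by adding the cancer drug above about 55%, with treated viability meeting a 40% cutoff, limit read from the data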;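 further: larger differential means the compound sensitizes cells more to doxorubicin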
CYP2C19 inhib = inhibitors of human CYP2C19 | P33261 | CYP2C19 Supersomes, luciferin-H EGE luminescence, 30 min | inhibition, % at 5 µM | actives 21% (n = 96,000);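 active means CYP2C19 inhibition above a set limit at 5 µM in the primary screen, cut at about 50% in these data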
Target sequence (P33261 whole entry, looked up): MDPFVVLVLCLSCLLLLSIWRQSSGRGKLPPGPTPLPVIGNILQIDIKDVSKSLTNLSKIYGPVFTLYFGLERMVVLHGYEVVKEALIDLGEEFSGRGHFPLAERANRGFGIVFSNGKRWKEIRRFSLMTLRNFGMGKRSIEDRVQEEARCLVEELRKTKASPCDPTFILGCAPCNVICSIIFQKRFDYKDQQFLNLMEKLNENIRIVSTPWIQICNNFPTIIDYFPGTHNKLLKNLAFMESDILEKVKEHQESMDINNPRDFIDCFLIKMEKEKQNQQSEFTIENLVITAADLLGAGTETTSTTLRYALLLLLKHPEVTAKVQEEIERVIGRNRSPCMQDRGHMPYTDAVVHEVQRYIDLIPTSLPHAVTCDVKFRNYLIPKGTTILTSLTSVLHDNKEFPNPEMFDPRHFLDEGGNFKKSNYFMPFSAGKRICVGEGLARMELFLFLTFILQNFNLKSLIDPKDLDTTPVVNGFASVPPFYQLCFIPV
CYP2C9 inhib = inhibitors of human CYP2C9; P11712; CYP2C9 Supersomes, luciferin-H conversion, luminescence; inhibition, % at 5 µM; actives 20% (n = 96,000); AID 777;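 active means blocking of liver enzyme CYP2C9 beyond about 50% at 5 µM, limit read from the data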
CYP2C19 activ = increases human CYP2C19 enzyme activity | P33261 | recombinant CYP2C19, luciferin-H EGE luminescence; hits give high values; 0 = fully inhibited enzyme, 1 = untreated enzyme | activation factor at 5 µM | 96,000 tested, under 10 active | AID 1025;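 active means activation factor of at least 2 at 5 µM in the primary screen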
MRP1 act = activators of MRP-1. H69AR cells + doxorubicin, viability rescue, CellTiter-Glo. viability increase, % at 10 µM. actives 0.61% (n = 140,000). AID 799;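 active means viability gain under doxorubicin at or above a set limit, the compound median plus 3 SD, cut at about 4.7% in these data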;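 further: MRP-1 overexpressing cells given doxorubicin 25 µM after compound pretreatment; 18-22 h compound pretreatment then 72 h with doxorubicin before readout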
Large screens that a line does not name were inactive. Hits are enriched below; roughly 21% of the tested compounds scored in any of these assays.

Cc1cc(-c2c(C)[nH]n(-c3ccc(Cl)cc3)c2=O)n(-c2ccccc2)n1	CYP2C9 inhib 91 (no result: MRP reversal)
CSCC[C@H](NC(=O)OC(C)(C)C)c1nnc(SCC(=O)Nc2ccc(C)cc2C)o1	none
COc1ccc2cc(C(=O)NCc3ccco3)c(=O)oc2c1	none
Cc1ccccc1N=C1NC(=O)CC(c2ccccc2)S1 (configuration not stated)	CYP2C19 inhib 62.8 (no result: MRP reversal)
COc1ccc(S(=O)(=O)Nc2cc(C)on2)cc1OC	none (no result: CYP2C9 act, CYP2C19 inhib, CYP2C9 inhib, CYP2C19 activ)
CC(=O)c1ccc(NC(=O)CSCC(=O)Nc2ccc3ccccc3c2)cc1	CYP2C9 inhib 55
O=C(c1coc2ccccc2c1=O)N1CCN(c2cccc(C(F)(F)F)c2)CC1	CYP2C9 inhib 53
O=C(NC(NC1CCS(=O)(=O)C1)C(=O)c1cccs1)c1ccccc1 (configuration not stated)	CYP2C19 inhib 99.1, CYP2C9 inhib 69.4
COc1cc(CNC(=O)c2cccc(COc3ccc(Cl)cc3)c2)cc(OC)c1	MRP1 act 4.8 (no result: CYP2C9 act, MRP reversal, CYP2C19 inhib, CYP2C9 inhib, CYP2C19 activ)
CCc1c(O)nc(SCC(=O)Nc2ccccc2OC)[nH]c1=O	none
Cc1ccc(C(=O)Nc2ccc(S(=O)(=O)N3CCc4ccccc43)cc2)o1	CYP2C9 inhib 74.1
c1ccc(-c2cc(N3CCCCCC3)n[nH]2)cc1	none (no result: MRP reversal)
CC(Oc1ccc(-c2ccccc2)c(F)c1)c1ccn(S(=O)(=O)c2ccc(Cl)cc2)n1 (configuration not stated)	CYP2C9 inhib 68.1 (no result: MRP reversal)
COc1ccc(N2CCN(CC(O)COc3ccccc3[N+](=O)[O-])CC2)cc1 (configuration not stated)	none (no result: CYP2C9 act, MRP reversal, CYP2C19 inhib, CYP2C9 inhib, CYP2C19 activ)
Cc1nc(SCC(=O)c2ccc(F)cc2)n[nH]1	CYP2C19 inhib 58, CYP2C9 inhib 71
CCOc1ccccc1N1CCN(C(=O)/C=C/c2cccc([N+](=O)[O-])c2)CC1	none (no result: CYP2C9 act, MRP reversal, CYP2C19 inhib, CYP2C9 inhib, CYP2C19 activ)
CC1CC(C)CN(CCOc2ccc(Br)cc2)C1 (configuration not stated)	none (no result: CYP2C9 act, MRP reversal, CYP2C19 inhib, CYP2C9 inhib, CYP2C19 activ)
Cc1nn(CCC(N)=S)c2nc(-c3cccs3)cc(C(F)(F)F)c12	none (no result: CYP2C9 act, MRP reversal, CYP2C19 inhib, CYP2C9 inhib, CYP2C19 activ)
O=C(NNC(=O)c1sccc1-n1cccc1)c1ccc(Cl)cc1	CYP2C9 act 2.7 (no result: MRP reversal)
CC(=O)C1=C(c2ccccc2)OC(N)=C(C#N)C1c1ccccc1F (configuration not stated)	none (no result: CYP2C9 act, MRP reversal, CYP2C19 inhib, CYP2C9 inhib, CYP2C19 activ)
N/C(=N\OC(=O)Cc1cccs1)c1ccc([N+](=O)[O-])cc1	none (no result: CYP2C9 act, MRP reversal, CYP2C19 inhib, CYP2C9 inhib, CYP2C19 activ)
Cc1ccc2nc(-c3ccc(SCC(=O)Nc4ccc5c(c4)OCCO5)nc3)[nH]c2c1	none (no result: CYP2C9 act, MRP reversal, CYP2C19 inhib, CYP2C9 inhib, CYP2C19 activ)
COCCn1nnnc1CN1CCN(c2cccc(C(F)(F)F)c2)CC1	CYP2C19 inhib 78.0
O=C(O)CCCC(=O)Nc1ccc(Br)cc1C(=O)O	none (no result: CYP2C9 act, CYP2C19 inhib, CYP2C9 inhib, CYP2C19 activ)
CC1CCCCC1NC(=O)COC(=O)COc1ccc(Cl)cc1 (configuration not stated)	none (no result: MRP reversal)
O=C(c1ccc(Br)s1)N1CCN(c2ncccn2)CC1	CYP2C19 inhib 97.6, CYP2C9 inhib 80.4
CSc1nnc2n(Cc3ccccc3)c(=O)c3c4c(sc3n12)COC(C(C)C)C4 (configuration not stated)	none
Cc1ccccc1N=C1NC(=O)CS1	none
Cc1nn(Cc2ccc(F)cc2)c2sc(C(=O)Nc3ccc(N4CCOCC4)cc3N3CCOCC3)cc12	none (no result: CYP2C9 act, MRP reversal, CYP2C19 inhib, CYP2C9 inhib, CYP2C19 activ)
CCc1c(C(=O)NCc2ccccc2Cl)[nH]c(C)c1C(C)=O	CYP2C19 inhib 60.8, CYP2C9 inhib 66.2
COCCCNc1cc(C)nc2ccccc12	none
O=C(OCC(=O)C12CC3CC(CC(C3)C1)C2)c1cccnc1Cl	none (no result: CYP2C9 act, MRP reversal, CYP2C19 inhib, CYP2C9 inhib, CYP2C19 activ)
Cc1ccc(C(C)NC(=O)c2c(C)noc2C)cc1C (configuration not stated)	CYP2C19 inhib 60.9
O=C(Nc1ccccc1)N1CCN(c2ccc(F)cc2)CC1	none (no result: CYP2C9 act, CYP2C19 inhib, CYP2C9 inhib, CYP2C19 activ)
N#Cc1c2n(c3c(=O)n(Cc4ccc(Cl)cc4)cnc13)CCCC2	CYP2C19 inhib 100, CYP2C9 inhib 62
O=c1[nH][nH]c(C(F)(F)F)c1C=NCc1ccc(Cl)cc1	CYP2C19 inhib 58
CCCCn1cnc2sc3c(c2c1=N)CCCC3	CYP2C19 inhib 60
O=C(Nc1ccc([N+](=O)[O-])cc1Br)c1cccnc1	none (no result: CYP2C9 act, MRP reversal, CYP2C19 inhib, CYP2C9 inhib, CYP2C19 activ)
O=C1c2ccccc2-c2cccc(NS(=O)(=O)c3ccc(C(F)(F)F)cc3)c21	CYP2C9 inhib 88 (no result: MRP reversal)
CCC(=O)Nc1cccc(C(=O)/C=C/c2cc(Br)ccc2OC)c1	CYP2C19 inhib 62 (no result: MRP reversal)
O=C(Nc1ncn[nH]1)c1cc(S(=O)(=O)Nc2ccc(Cl)cc2)ccc1Cl	none (no result: CYP2C9 act, MRP reversal, CYP2C19 inhib, CYP2C9 inhib, CYP2C19 activ)
COc1ccc(N2CCN(C(=O)c3ccc(OCC4CCCO4)cc3)CC2)cc1 (configuration not stated)	none
CCOc1ccc(C(=O)/C=C/Nc2ccc(S(=O)(=O)N=C(N)N)cc2)cc1	none (no result: CYP2C9 act, MRP reversal, CYP2C19 inhib, CYP2C9 inhib, CYP2C19 activ)
CCCCS(=O)Cc1ccccc1 (configuration not stated)	none
COc1ccccc1C1/C(=C(/O)c2ccccc2)C(=O)C(=O)N1CC(C)C (configuration not stated)	CYP2C9 inhib 58.8
O=C1CCCc2c1[nH]c1c(Br)cccc21	none
O=C(CSc1ncn(-c2ccccc2)n1)Nc1nc2c(s1)CCCC2	CYP2C9 inhib 64
Cc1cccc2cc(-c3ccccc3)c(-c3ccccc3)c[n+]12	none (no result: CYP2C9 act, MRP reversal, CYP2C19 inhib, CYP2C9 inhib, CYP2C19 activ)
Cc1onc(-c2c(Cl)cccc2Cl)c1C(=O)N1CCCc2ccccc21	CYP2C19 inhib 91, CYP2C9 inhib 82
COc1ccc(C(=O)NC(=O)COC(=O)C2COc3ccccc3O2)cc1 (configuration not stated)	none
O=C(NCc1cccs1)C(NS(=O)(=O)c1cccc2nsnc12)c1ccccc1 (configuration not stated)	CYP2C9 inhib 55.1
COC(=O)C(C(=O)NCC1CCCO1)C1CCCC1 (configuration not stated)	none
COc1cccc(NC(=O)c2nn(C)cc2Br)c1	none (no result: CYP2C9 act, CYP2C19 inhib, CYP2C9 inhib, CYP2C19 activ, MRP1 act)
CCN(CC)S(=O)(=O)c1ccc(C(=O)OCn2nnc3ccccc3c2=O)cc1	CYP2C9 inhib 78
COCCCNC(=S)NNC(=O)c1cccnc1	none
C=C(C)c1nc(N)nc(N)n1	none
O=S1(=O)c2cccc3cccc(c23)N1Cc1nnc(-c2ccccc2Br)o1	CYP2C19 inhib 93
Cc1cc(NC(=O)COn2nnc3ccc(Cl)cc32)no1	CYP2C9 inhib 77
COC(=O)C1=C(CSCc2ccco2)NC(=O)NC1c1cc(C)ccc1C (configuration not stated)	CYP2C19 inhib 91, CYP2C9 inhib 80
Cc1cccc2cc(C#N)c(NCCNC(=S)NCCCN3CCOCC3)nc12	CYP2C9 inhib 71.2 (no result: MRP reversal)
